From PubChem
D2 PAM-1: D2 dopamine receptor (human) potentiation; P14416; HEK293 T-REx D2, calcium flux, EC20 dopamine potentiation; potentiation, % at 10 µM; 340,000 compounds, 0.34% hits; AID 485347;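 active = potentiation over 3 SD above the plate norm, cut at about 30% in these data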
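Using a no-wash calcium dye in inducible, force-coupled HEK293 Trex cells expressing D2, we tracked fluorescence each second for 180 s after compound, then for 180 s after EC20 dopamine to detect augmented signalling.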
D2 ag-1: D2 dopamine receptor (human) agonism. P14416. HEK293 T-REx D2 cells, calcium flux agonist mode. activation, % at 2 µM. 340,000 compounds, 0.53% hits. AID 485358;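 active = activation over 3 SD above normal in the single-dose calcium agonist read, cut at about 30% in these data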
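Tetracycline-induced HEK293 Trex cells with D2 receptor force-coupled to calcium signaling, plated overnight at 30 C and loaded with no-wash calcium dye. Calcium flux read kinetically for 180 s after compound addition; responses flag agonists.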
D2 antag: antagonists of human D2 dopamine receptor | P14416 | inhibition, % at 10 µM | AID 485344 | HEK293 TREx D2 cells, calcium flux, dopamine EC80 | 340,000 compounds, 2% hits; in the data active = inhibition above about 30%; inactive = below that, where a call was filed
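Calcium mobilization kinetics were recorded at 1 s intervals in tetracycline-induced HEK293 T-REx D2 cells, first for 180 s after compound addition and then 180 s after EC80 dopamine.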
D2 ag-2: human D2 receptor agonism in beta-arrestin assay; activation, % (test concentration not listed); 360,000 compounds, 0.084% hits; AID 624465; DiscoveRx PathHunter D2 beta-arrestin, luminescence, 90 min; 100% = 57 uM dopamine signal; P14416; in the data active = activation above about 40%; inconclusive = between about 15% and that limit
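Agonist mode: compounds alone added to overnight-plated D2 PathHunter cells for 90 min at 37 C, with 57 uM final dopamine (EC100) defining full response. Beta-arrestin recruitment detected by chemiluminescent reagent, read after 1 h at ambient temperature.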
D2 PAM-2: human D2 receptor positive allosteric modulation; P14416; DiscoveRx D2 beta-arrestin cells, luminescence, 90 min; 100% = 57 uM dopamine signal; potentiation, % (no concentration beside the values); 360,000 compounds, 0.23% hits; AID 624464; in the data active = potentiation above about 50%; inconclusive = mostly about 30% to 49%
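D2 cells co-treated with compound plus 50 nM dopamine (EC20) for 90 min at 37 deg C to detect potentiation. Beta-arrestin recruitment was read as enzyme-fragment luminescence after 1 h at ambient temperature. Full response was set by 57 uM dopamine.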
B2AR arrestin: beta2AR (human) beta-arrestin recruitment activity; P07550; beta-arrestin recruitment to beta2AR, cell-based reporter; Potency, µM (titrated, usually from 46.1 µM), usual class: activators; 330,000 compounds, 0.02% hits; AID 492947; also: nearly all actives have a fitted effect of over 65% in size
D3 ag: D3 receptor agonism confirmed, beta-arrestin readout | shares compounds with D2 ag-1 | DiscoveRx D3 beta-arrestin cells, luminescence, 90 min | Potency, µM (series often up to 76.9 µM), hits mostly activators | 2,300 compounds, 4% hits; also: nearly all actives have a fitted effect of over 70% in size
Target sequence (P35462 whole entry, looked up): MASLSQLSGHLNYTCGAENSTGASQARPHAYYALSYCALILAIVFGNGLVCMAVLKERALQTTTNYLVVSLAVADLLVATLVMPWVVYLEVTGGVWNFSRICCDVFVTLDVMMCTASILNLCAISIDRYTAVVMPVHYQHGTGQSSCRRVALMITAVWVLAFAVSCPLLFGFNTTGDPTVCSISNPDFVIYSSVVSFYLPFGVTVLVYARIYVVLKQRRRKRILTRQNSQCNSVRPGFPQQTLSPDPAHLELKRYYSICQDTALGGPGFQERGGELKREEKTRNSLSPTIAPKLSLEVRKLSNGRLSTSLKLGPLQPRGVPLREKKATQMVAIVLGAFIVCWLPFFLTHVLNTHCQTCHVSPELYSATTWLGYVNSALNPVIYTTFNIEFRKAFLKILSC
D2 ag-3: counter-screen for D3 agonists: human D2 dopamine receptor agonism. shares compounds with D2 ag-1. 2,300 compounds, 5.9% hits. AID 720507. DiscoveRx PathHunter D2 beta-arrestin, luminescence, 90 min; response scale: percent relative to full dopamine signal. Potency, µM (top dose mostly 76.9 µM), most hits filed as activators; also: nearly all actives have a fitted effect of over 70% in size
Of the large screens only hits and unclear results are named; the others gave an inactive call (follow-up assays come after a bar, where shown); ! = not confirmed by another sample. Compounds with a hit are over-represented: about 2.4% of the library has one in this group of screens. Unless noted, calls follow the shape of the dose curve; as a rule, active = well fitted activation curve with a large enough effect; inconclusive = small, poorly fitted or top-dose-only effect; inactive = flat fitted curve, though single readings scatter.

CCC(C)OC(=O)C[N+](C)(C)CCOC1CC2CCC1(C)C2(C)C (centres undefined)	none
Cc1ccccc1C(=O)Nc1cccc(NC(=O)c2ccc(-c3ccc(Br)cc3)o2)c1	none
C=CCNC(=O)CN1CCC(c2nc3cc(C)c(C)cc3[nH]2)CC1	none
CCOc1cc(/C=N/NC(=O)c2ccncc2)ccc1OC(=O)c1ccco1	none
CC(=O)c1c(C)[nH]c(C(=O)OCC(=O)Nc2ccccc2Cl)c1C	none
Cc1c(C)n(C)c2ccc(C(=O)NCCCN3CCN(c4ccccc4F)CC3)cc12	D2 ag-1 67, D2 antag 98 | D3 ag inactive | D2 ag-3 inactive
N#Cc1ccc(S(=O)(=O)N2CCC(C(=O)N3CCN(Cc4ccc5c(c4)OCO5)CC3)CC2)cc1	D2 ag-1 34.6, D2 antag 42.6, D2 ag-2 inconclusive | D3 ag inactive | D2 ag-3 inconclusive
CCN(CC)S(=O)(=O)c1cccc(C(=O)N/N=C2\CC(=O)CC(C)(C)C2)c1	none | D3 ag inactive | D2 ag-3 inactive
Nc1nc(CN2CCN(c3ccccc3)CC2)nc(N2CCCc3ccccc32)n1	D2 ag-2 inconclusive, D2 PAM-2 54.2 (no result: D2 PAM-1, D2 ag-1, D2 antag) | D3 ag 35.5µM | D2 ag-3 inconclusive
Cc1cc2c(cc1S(=O)(=O)NCc1ccccc1)OCC(=O)N2	none
Cc1ccc(C(=O)NCCN2C3=NC[C@H](Cc4ccc(O)cc4)N3C[C@H]2Cc2ccc(O)cc2)cc1Br	none
O=C(NC1CCCC1)C1CCC(CNS(=O)(=O)c2ccc(F)cc2)CC1 (centres undefined)	none | D3 ag inactive | D2 ag-3 inactive
COCCOCC(O)CN1CCN(c2ccccc2)CC1 (centres undefined)	D2 ag-1 84, D2 antag 59 | D3 ag inactive | D2 ag-3 inactive
O=C(COc1ccccc1)Nc1nnc(S(=O)(=O)N2CCCCCC2)s1	D2 ag-1 50.0! | D3 ag inactive | D2 ag-3 inactive
Nc1nc(N)nc(-c2ccc(Cl)c(Cl)c2)n1	none | D3 ag inactive | D2 ag-3 inactive
O=C(NC1CCCC1)C1CCC(CNS(=O)(=O)c2ccccc2)CC1 (centres undefined)	none
CCN(CC)S(=O)(=O)c1cccc(C(=O)N/N=C2\CCCC(=O)C2)c1	none
COc1ccccc1/C=N/NC(=O)c1ccc(NC(=O)c2ccccc2Br)cc1	D2 ag-1 62.9 | D3 ag inactive | D2 ag-3 inactive
COc1ccc(S(=O)(=O)NCC(c2ccco2)N2CCN(c3ccc(F)cc3)CC2)cc1 (centres undefined)	none (no result: D2 antag, D2 ag-2, D2 PAM-2, B2AR arrestin)
O=S1(=O)CCC(NC(=S)Nc2ccc3ccccc3c2)C1 (centres undefined)	none
Cc1ccc(S(=O)(=O)N2CCN(C(=O)COC(=O)/C=C/c3ccccc3)CC2)c(C)c1	none | D3 ag inactive | D2 ag-3 inactive
CN(C)c1ccc(S(=O)(=O)N2CCCCC2)cc1NC(=O)C1CSC2(C)CCC(=O)N12 (centres undefined)	none | D3 ag inactive | D2 ag-3 inactive
COC1CCCN(C(=O)c2ccc3nc(Cc4cccc(Cl)c4)oc3c2)C1 (centres undefined)	none
CCc1ccc2c(CC(=O)NNC(=O)c3ccncc3)coc2c1	none | D3 ag inactive | D2 ag-3 inactive
CCOC(=O)N1CCC(NCCNC(=O)c2ccco2)CC1	D2 ag-1 75.7, D2 antag 38.2 | D3 ag inactive | D2 ag-3 inactive
CC1(NC(=O)N2CCOCC2)CCS(=O)(=O)C1 (centres undefined)	none
CN(C(=O)Nc1ccccc1)C1CCCCC1	none
Cc1cc(C)c(C#N)c(SCCN2CCCCC2)n1	none
Cn1c(=O)cc(SCC(=O)NCCCN2CCN(c3ccc(F)cc3)CC2)c2ccccc21	D2 ag-1 33.0, D2 antag 90.6 | D3 ag inactive | D2 ag-3 inactive
COc1ccc(-c2ccc(CCC(=O)O)n2-c2cc(Cl)ccc2O)cc1	none (no result: D2 antag, D2 ag-2, D2 PAM-2, B2AR arrestin)
CCc1ccc(N=C2NC(=O)/C(=C/c3cc(OC)c(O)c(OC)c3)S2)cc1	D2 ag-2 inconclusive
CC(=O)Nc1ccc(N2CCN(c3ccc(F)cc3)CC2)cc1	none
COc1ccc(N(C)S(=O)(=O)c2cccc(C(=O)N3CCN(Cc4ccc5c(c4)OCO5)CC3)c2)cc1	D2 ag-1 58.4 | D3 ag inactive | D2 ag-3 inactive
COc1ccc(-c2c(-c3cc(OC)cc(OC)c3)n(C)c3ccc(-c4ccc5[nH]ccc5c4)cc23)cc1	none (no result: D2 ag-1, D2 antag) | D3 ag inactive | D2 ag-3 inactive
COc1ccc(NC(=O)c2ccc3c(=O)n4c(nc3c2)CCCCC4)cc1	none (no result: D2 PAM-1, D2 ag-1, D2 antag)
O=S(=O)(NCC(c1cccnc1)N1CCN(Cc2ccccc2)CC1)c1ccccc1 (centres undefined)	D2 ag-1 61 | D3 ag inactive | D2 ag-3 inactive
Cc1ccccc1NC(=O)C[n+]1cc(-c2ccccc2)n2c1CCC2	none (no result: D2 PAM-1, D2 ag-1, D2 antag) | D3 ag inactive | D2 ag-3 inactive
COCCCNCCCOc1ccc(Cl)cc1Br	none
CCCOc1ccc(N2C(=O)CC(N3CCC(C(=O)OCC)CC3)C2=O)cc1 (centres undefined)	none
O=C1c2cccc3c(N4CCCCC4)ccc(c23)C(=O)N1CCO	none
Cn1c(=O)c(C(=O)COC(=O)c2cc(C(F)(F)F)nc3ccccc23)c(N)n(Cc2ccccc2)c1=O	none (no result: D2 ag-2, D2 PAM-2)
COc1ccc(S(=O)(=O)N2CCC(N3CCN(c4ccccc4OC)CC3)CC2)cc1	D2 ag-1 36.7 | D3 ag inactive | D2 ag-3 inactive
CN(C)CCN(C(=O)c1ccc(C(=O)c2ccccc2)cc1)c1nc2cc3c(cc2s1)OCO3	none
O=C(NCCCN1CCN(c2ccccc2)CC1)Nc1ccccc1C(F)(F)F	D2 ag-1 78, D2 antag 75, D2 ag-2 inconclusive | D3 ag inconclusive | D2 ag-3 inactive
O=C(CNS(=O)(=O)c1ccccc1)OCc1cccc([N+](=O)[O-])c1	D2 ag-1 41.3 | D3 ag inactive | D2 ag-3 inactive
CC(C)NC[C@@H](O)c1ccc(O)c(O)c1	none (no result: B2AR arrestin) | D3 ag inconclusive | D2 ag-3 inactive
CC(C)C(NC(=O)CCN1C(=O)c2ccccc2C1=O)c1ccccc1 (centres undefined)	none | D3 ag inactive | D2 ag-3 inactive
Cc1nnc(N2C(=O)C(O)=C(C(=O)c3ccco3)C2c2ccc(F)cc2)s1 (centres undefined)	none | D3 ag inactive | D2 ag-3 inactive
